# Data: PubChem BioAssay (EPA / NIEHS)
# Values joined by “and” are separate entries in the source; they are usually repeats but may differ in a detail not shown here. Identical values can stand only once. Some structures have more than one record in an assay (separate samples or runs), and their calls can disagree. Active and inactive are the calls of the source. Rule for the calls: active = hit-call score of the fitted dose curve at least 0.9, where 1 is the maximum; inactive = score below 0.9.
# Tests used:
# [1] = read-out: flavin-containing dimethylaniline monooxygenases 3 (FMO3), FMO3 (gene 2328); assay: LTEA_HepaRG_FMO3: Life Technologies and Expression Analysis (LTEA) Assay for flavin-containing dimethylaniline monooxygenases 3 (FMO3) using HepaRG (AID 2283453); settings: mRNA level, 48 h; actives raise or lower the signal
# In short: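 Eight-point concentration-response in serum-free HepaRG cultures (top 100 uM, 0.5% DMSO, 48 h). Read-out: FMO3 mRNA level normalized to three endogenous control genes, fitted bidirectionally versus vehicle.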
# [2] = read-out: Cytochrome P450 (CYP1A1), CYP1A1 (gene 1543); assay: LTEA_HepaRG_CYP1A1: Life Technologies and Expression Analysis (LTEA) Assay for Cytochrome P450 (CYP1A1) using HepaRG (AID 2283454); settings: mRNA level, 48 h; actives raise or lower the signal
# In short: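 Differentiated human HepaRG cells, after 48 h plating, exposed in duplicate for 48 h in serum-free induction medium to 8 half-log concentrations up to 100 uM in 0.5% DMSO. CYP1A1 mRNA by qRT-PCR, normalized to ACTB/GAPDH/POLR2A; bidirectional fit versus DMSO.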
# [3] = read-out: CFLAR gene, CFLAR (gene 8837); assay: LTEA_HepaRG_CFLAR: Life Technologies and Expression Analysis (LTEA) Assay for CFLAR gene using HepaRG (AID 2283455); settings: mRNA level, 48 h; actives raise or lower the signal
# In short: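 Gain- or loss-of-signal changes in CFLAR transcript were fitted bidirectionally relative to 0.5% DMSO. Cells (HepaRG, duplicate wells) were dosed for 48 h across eight half-log concentrations topping at 100 uM; quantitation by TaqMan qRT-PCR.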
# [4] = read-out: Forkhead box O1 (FOXO1), FOXO1 (gene 2308); assay: LTEA_HepaRG_FOXO1: Life Technologies and Expression Analysis (LTEA) Assay for Forkhead box O1 (FOXO1) using HepaRG (AID 2283456); settings: mRNA level, 48 h; actives raise or lower the signal
# In short: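 Using one lot of HepaRG hepatic cells kept in 0.5% DMSO, the team applied test chemicals in duplicate, half-log dilutions from 100 uM, for 48 h. Expression, normalised to ACTB/GAPDH/POLR2A, was compared with vehicle in either direction.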
# [5] = read-out: growth arrest and DNA damage 45 (GADD45A), GADD45A (gene 1647); assay: LTEA_HepaRG_GADD45A: Life Technologies and Expression Analysis (LTEA) Assay for growth arrest and DNA damage 45 (GADD45A) using HepaRG (AID 2283458); settings: mRNA level, 48 h; actives raise or lower the signal
# In short: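 HepaRG, 48 h exposure, 8 conc. (top 100 uM, half-log steps), 0.5% DMSO vehicle, duplicates. Read-out: qRT-PCR mRNA level, housekeeping-normalized (ACTB/GAPDH/POLR2A). Curves fit bidirectionally vs DMSO baseline.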
# [6] = read-out: Forkhead box O3 (FOXO3), FOXO3 (gene 2309); assay: LTEA_HepaRG_FOXO3: Life Technologies and Expression Analysis (LTEA) Assay for Forkhead box O3 (FOXO3) using HepaRG (AID 2283459); settings: mRNA level, 48 h; actives raise or lower the signal
# In short: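 Gene-expression endpoint: FOXO3 transcript level by qRT-PCR in HepaRG cultures treated 48 h with chemicals up to 100 uM (half-log, 0.5% DMSO vehicle).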
# [7] = read-out: ABC Transporter (ABCB1), ABCB1 (gene 5243); assay: LTEA_HepaRG_ABCB1: Life Technologies and Expression Analysis (LTEA) Assay for ABC Transporter (ABCB1) using HepaRG (AID 2283460); settings: mRNA level, 48 h; actives raise or lower the signal
# In short: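 Human liver HepaRG line treated 48 h with up to 100 uM compound (eight half-log points, 0.5% DMSO); ABCB1 mRNA change fitted bidirectionally against DMSO controls.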
# [8] = read-out: growth arrest and DNA damage 45 (GADD45B), GADD45B (gene 4616); assay: LTEA_HepaRG_GADD45B: Life Technologies and Expression Analysis (LTEA) Assay for growth arrest and DNA damage 45 (GADD45B) using HepaRG (AID 2283461); settings: mRNA level, 48 h; actives raise or lower the signal
# In short: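 Differentiated human HepaRG cells in serum-free induction medium exposed 48 h in duplicate to eight concentrations, top 100 uM, half-log steps, 0.5% DMSO. GADD45B mRNA by TaqMan qRT-PCR, normalized to ACTB, GAPDH, POLR2A; bidirectional fit versus DMSO.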
# [9] = read-out: ABC Transporter (ABCC3), ABCC3 (gene 8714); assay: LTEA_HepaRG_ABCC3: Life Technologies and Expression Analysis (LTEA) Assay for ABC Transporter (ABCC3) using HepaRG (AID 2283462); settings: mRNA level, 48 h; actives raise or lower the signal
# In short: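 Differentiated human HepaRG cells exposed 48 h in serum-free induction medium, 0.5% DMSO vehicle, 8-point half-log series to 100 uM in duplicate. ABCC3 mRNA by qRT-PCR, normalised to ACTB, GAPDH, POLR2A; bidirectional fit vs DMSO.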
# [10] = read-out: ABC Transporter (ABCB11), ABCB11 (gene 8647); assay: LTEA_HepaRG_ABCB11: Life Technologies and Expression Analysis (LTEA) Assay for ABC Transporter (ABCB11) using HepaRG (AID 2283463); settings: mRNA level, 48 h; actives raise or lower the signal
# In short: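 Using HepaRG cultures held in 0.5% DMSO, chemicals were tested at half-log dilutions from 100 uM for 48 h. Induction or suppression of ABCB11 mRNA, normalized to ACTB, GAPDH and POLR2A, was fitted bidirectionally against vehicle.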
# [11] = read-out: ABC Transporter (ABCC2), ABCC2 (gene 1244); assay: LTEA_HepaRG_ABCC2: Life Technologies and Expression Analysis (LTEA) Assay for ABC Transporter (ABCC2) using HepaRG (AID 2283464); settings: mRNA level, 48 h; actives raise or lower the signal
# In short: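 Differentiated HepaRG cells in serum-free induction medium exposed 48 h to eight half-log concentrations up to 100 uM, 0.5% DMSO, in duplicate. ABCC2 mRNA measured by qRT-PCR (TaqMan, Fluidigm), normalized to ACTB, GAPDH and POLR2A. Fitted in both directions against DMSO.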
# [12] = read-out: Broad substrate specificity ATP-binding cassette transporter ABCG2 (Homo sapiens) (UniProt Q9UNQ0); assay: LTEA_HepaRG_ABCG2: Life Technologies and Expression Analysis (LTEA) Assay for ABC Transporter (ABCG2) using HepaRG (AID 2283465); settings: mRNA level, 48 h; actives raise or lower the signal
# In short: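 Gene expression of ABCG2 in HepaRG liver cells is quantified by qRT-PCR following 48 h exposure across an eight-point series topping at 100 uM. Values come from bidirectional fitting relative to DMSO vehicle.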
# [13] = read-out: ATP-citrate lyase (ACLY), ACLY (gene 47); assay: LTEA_HepaRG_ACLY: Life Technologies and Expression Analysis (LTEA) Assay for ATP-citrate lyase (ACLY) using HepaRG (AID 2283466); settings: mRNA level, 48 h; actives raise or lower the signal
# In short: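 ACLY expression changes in human HepaRG liver cells are quantified by qRT-PCR after 48 h exposure to test chemicals (maximum 100 uM, half-log steps). Values are fitted in both directions relative to 0.5% DMSO vehicle.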
# [14] = read-out: Alkaline Phosphatase, Placental (ALPP) gene, ALPP (gene 250); assay: LTEA_HepaRG_ALPP: Life Technologies and Expression Analysis (LTEA) Assay for Alkaline Phosphatase, Placental (ALPP) gene using HepaRG (AID 2283468); settings: mRNA level, 48 h; actives raise or lower the signal
# In short: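 HepaRG cells plated 48 h, then exposed in duplicate for 48 h in serum-free induction medium to 8-point half-log series from 100 uM in 0.5% DMSO. ALPP mRNA by TaqMan qRT-PCR, normalized to ACTB/GAPDH/POLR2A; bidirectional fit versus DMSO.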
# [15] = read-out: Bcl-2 (BAD) gene, BAD (gene 572); assay: LTEA_HepaRG_BAD: Life Technologies and Expression Analysis (LTEA) Assay for Bcl-2 (BAD) gene using HepaRG (AID 2283469); settings: mRNA level, 48 h; actives raise or lower the signal
# In short: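 Activity values reflect up- or down-regulation of BAD mRNA in human HepaRG hepatic cells treated 48 h in serum-free medium, with eight-point half-log dosing capped at 100 uM and 0.5% DMSO vehicle.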
# [16] = read-out: Bcl-2 (BAX) gene, BAX (gene 581); assay: LTEA_HepaRG_BAX: Life Technologies and Expression Analysis (LTEA) Assay for Bcl-2 (BAX) gene using HepaRG (AID 2283470); settings: mRNA level, 48 h; actives raise or lower the signal
# In short: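 qRT-PCR read-out of BAX mRNA, normalized to three housekeeping genes, after 48 h chemical exposure of human HepaRG cells in serum-free induction medium; eight-point half-log series, top 100 uM, 0.5% DMSO vehicle; bidirectional fit versus DMSO.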
# [17] = read-out: adenosine kinase (ADK) gene, ADK (gene 132); assay: LTEA_HepaRG_ADK: Life Technologies and Expression Analysis (LTEA) Assay for adenosine kinase (ADK) gene using HepaRG (AID 2283471); settings: mRNA level, 48 h; actives raise or lower the signal
# In short: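 Following 48 h exposure of HepaRG cells in 0.5% DMSO (top concentration 100 uM, duplicate wells), ADK mRNA induction or suppression was measured by qRT-PCR, normalised to ACTB/GAPDH/POLR2A, and fitted bidirectionally relative to vehicle.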
# [18] = read-out: Alpha-fetoprotein (AFP) gene, AFP (gene 174); assay: LTEA_HepaRG_AFP: Life Technologies and Expression Analysis (LTEA) Assay for Alpha-fetoprotein (AFP) gene using HepaRG (AID 2283472); settings: mRNA level, 48 h; actives raise or lower the signal
# In short: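 qRT-PCR (Fluidigm TaqMan) readout of AFP transcript, normalized to three housekeeping genes, fitted bidirectionally against 0.5% DMSO baseline. HepaRG cells received chemicals for 48 h in serum-free induction medium, top concentration 100 uM, half-log steps.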
# [19] = CEETOX_H295R_TESTO: CeeTox H295R High-throughput Steroidogenesis Assay for Testosterone (TESTO) (AID 2283457); settings: actives raise or lower the signal;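 note: cells exposed to chemicals for 48 h before medium collection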
# In short: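 H295R adrenal cells, passage ≤10, exposed to chemicals for 48 h. Testosterone in medium measured by MTBE extraction and HPLC-MS/MS against a 7-point standard curve. Bidirectional fit versus DMSO; MTT viability checked in the same wells.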
# Chain of Broad substrate specificity ATP-binding cassette transporter ABCG2 (Homo sapiens) (Q9UNQ0 whole entry, looked up): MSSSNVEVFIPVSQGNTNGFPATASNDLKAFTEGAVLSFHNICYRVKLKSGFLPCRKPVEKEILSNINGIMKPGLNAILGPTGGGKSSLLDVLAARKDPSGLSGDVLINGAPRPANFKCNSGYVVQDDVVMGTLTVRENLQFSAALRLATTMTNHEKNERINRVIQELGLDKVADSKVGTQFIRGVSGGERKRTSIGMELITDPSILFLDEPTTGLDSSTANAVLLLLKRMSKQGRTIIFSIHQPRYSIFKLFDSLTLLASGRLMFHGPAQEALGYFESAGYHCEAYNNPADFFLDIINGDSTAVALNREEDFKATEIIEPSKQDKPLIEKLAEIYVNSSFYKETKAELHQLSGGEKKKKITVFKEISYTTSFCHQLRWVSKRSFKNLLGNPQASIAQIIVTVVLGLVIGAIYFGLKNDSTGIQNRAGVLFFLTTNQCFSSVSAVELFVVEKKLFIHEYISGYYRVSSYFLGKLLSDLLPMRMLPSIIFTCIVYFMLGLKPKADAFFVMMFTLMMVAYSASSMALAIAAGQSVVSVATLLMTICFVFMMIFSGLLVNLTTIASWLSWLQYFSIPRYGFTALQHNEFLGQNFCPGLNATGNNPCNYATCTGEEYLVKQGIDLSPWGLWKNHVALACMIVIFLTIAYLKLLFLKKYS
structure (smiles),measurement,setting,value
CNC(=O)/C=C(\C)OP(=O)(OC)OC,outcome,[1],inactive
same,outcome,[2],inactive
same,outcome,[3],inactive
same,outcome,[4],inactive
same,outcome,[5],inactive
same,outcome,[6],inactive
same,outcome,[7],inactive
same,outcome,[8],inactive
same,outcome,[9],inactive
same,outcome,[10],inactive
same,outcome,[11],inactive
same,outcome,[12],inactive
same,outcome,[13],inactive
same,outcome,[14],inactive
same,outcome,[15],inactive
same,outcome,[16],inactive
same,outcome,[17],inactive
same,outcome,[18],inactive
Oc1ccc(Cl)cc1Cc1ccccc1,outcome,[1],inactive
same,AC50,[2],84.7 µM (active) and 81.3 µM (active) and 84.4 µM (active)
same,AC50,[3],82.3 µM (active)
same,outcome,[3],inactive
same,outcome,[4],inactive
same,AC50,[19],78 µM (active)
same,outcome,[5],inactive
same,AC50,[6],91.5 µM (active) and 87.9 µM (active)
same,outcome,[6],inactive
same,outcome,[7],inactive
same,outcome,[8],inactive
same,outcome,[9],inactive
same,AC50,[10],93.7 µM (active) and 67 µM (active) and 80 µM (active)
same,outcome,[11],inactive
same,outcome,[12],inactive
same,outcome,[13],inactive
same,outcome,[14],inactive
same,outcome,[15],inactive
same,outcome,[16],inactive
same,outcome,[17],inactive
same,AC50,[18],82.5 µM (active) and 90 µM (active)
same,outcome,[18],inactive
